Common to all, as to format: functional
In test [1] the target is Solute carrier family 2, facilitated glucose transporter member 1 (Homo sapiens) (UniProt P11166). The test is described as follows: ST_JUDE_LEISH: Cytotoxicity at 2uM final concentration against transgenic Leishmania Mexicana promastigotes LmGLUT1 that are glucose transport deficient and complemented with the human glucose transporter GLUT1. Activity is measured by DNA content using SYBR green in vitro.

Test [2] addresses Hexose transporter 1 (Plasmodium falciparum) (UniProt O97467). Kind of test: ST_JUDE_LEISH: Cytotoxicity at 2uM final concentration against transgenic Leishmania Mexicana promastigotes LmPfHT that are glucose transport deficient and complemented with the Plasmodium falciparum hexose transporter. Activity is measured by DNA content using SYBR green in vitro.
The target of test [3] is Glucose transporter (Leishmania mexicana) (UniProt O61059). Kind of test: ST_JUDE_LEISH: Cytotoxicity at 2uM final concentration against transgenic Leishmania Mexicana promastigotes LmGT2 that are glucose transport deficient and complemented with the L. Mexicana glucose transporter 2. Activity is measured by DNA content using SYBR green in vitro.

Solute carrier family 2, facilitated glucose transporter member 1 (Homo sapiens), sequence (P11166 whole entry): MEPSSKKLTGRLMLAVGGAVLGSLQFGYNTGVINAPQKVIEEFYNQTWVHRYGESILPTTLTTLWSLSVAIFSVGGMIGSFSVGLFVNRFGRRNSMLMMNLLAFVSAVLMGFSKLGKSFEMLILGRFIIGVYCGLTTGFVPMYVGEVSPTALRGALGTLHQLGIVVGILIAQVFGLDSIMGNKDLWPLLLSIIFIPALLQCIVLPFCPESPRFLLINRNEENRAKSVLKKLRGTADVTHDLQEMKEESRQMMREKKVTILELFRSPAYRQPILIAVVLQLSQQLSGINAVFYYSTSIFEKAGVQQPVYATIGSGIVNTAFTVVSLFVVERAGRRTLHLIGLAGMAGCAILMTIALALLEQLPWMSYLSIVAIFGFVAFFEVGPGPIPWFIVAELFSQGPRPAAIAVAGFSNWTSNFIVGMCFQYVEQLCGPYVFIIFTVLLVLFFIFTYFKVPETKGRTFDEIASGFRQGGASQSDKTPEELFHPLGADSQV

On to `CC(C)c1ccc2oc(-c3ccc(NC(=O)c4ccc([N+](=O)[O-])o4)cc3)nc2c1`, for which the results for the inhibition in test [1], in test [2] and in test [3] were 10.9%, 10.2% and 4.26%, respectively.
`Cc1ccc2[nH]c(-c3ccc(C=CC(=O)NC4CCN(Cc5ccccc5)CC4)cc3)nc2c1`: the inhibition (usually the relative decrease from the control value, in per cent) in test [1] amounted to 2.64%; in test [2], 3.29%; in test [3] it was 5.84%.
In the same order, the values of `O=C(Nc1cccc(C(F)(F)F)c1)c1cccc(S(=O)(=O)NCC2CCN(CC3CCCCC3)CC2)c1` are 0.21%, -0.63% and -0.78%.
Take `O=C(Nc1cccc(-c2csc(-c3nc4ccccc4[nH]3)c2)c1)c1ccncc1`: the inhibition was 11.6% in test [1], 8.89% in test [2] and 6.69% in test [3].
Turning to `CC(=O)Nc1cccc(NC(=O)CSc2ccc(-c3nc4ccccc4[nH]3)cn2)c1`, the inhibition is 0.84% in test [1], -0.63% in test [2] and -0.27% in test [3].
As to `COc1ccc2nccc([C@H](O)CN3CCC(NCc4ccc5c(c4C)OCCO5)CC3)c2n1`, the inhibition was 41% in test [1], 59.7% in test [2] and 69.1% in test [3].
Regarding `COc1ccc(CCN(C)CCCOc2ccc(NC(=O)c3cccc4c(=O)c5ccccc5[nH]c34)cc2)cc1OC`, the inhibition stood at 5.62% in test [1], 2.58% in test [2] and 1.73% in test [3].
In the case of `Cc1cc(CN2CC[C@H](NC(=O)c3ccc(Cl)c(Cl)c3)C2)ccc1OC1CCN(Cc2ccccc2)CC1`, the inhibition in test [1] was found to be 11%; in test [2], 8.06%; in test [3] it was 8.04%.
In the same order, the values of `Nc1ncnc2cc(-c3cccc(NC(=O)Nc4ccccc4)c3)sc12` are 3.48%, 2.18% and -1.3%.
For `O=[N+]([O-])c1ccc2nc(Nc3ccc(Cl)c(Cl)c3)c(Nc3ccc(Cl)c(Cl)c3)nc2c1` the same measures were 0.54%, 1.45% and 1.69%.
In the case of `COc1cc(NC(=O)Nc2ccc([N+](=O)[O-])cc2OC)c(OC)cc1Cl`, the inhibition in test [1] was found to be 16.6%; in test [2] it was 9.29%; in test [3] it was 5%.
On to `Cc1cc(-c2ccc3c(c2)CCN(CCC2CCC(NC(=O)/C=C/c4cccc(F)c4)CC2)CC3)on1` (stereo unspecified), for which the inhibition in test [1] came to 2.32%; in test [2], 0.47%; in test [3], 3.42%.

The record behind these values is ChEMBL document CHEMBL3433997, “St. Jude Leishmania screening dataset” (2016).
